This is an account of results in PubChem BioAssay (NCI).

Among the test systems are NCI-H23 lung; NCI-H226 lung; NCI-H322M lung; HOP-62 NSCLC; NCI-H460 lung; HOP-92 NSCLC; NCI-H522 lung; A549/ATCC NSCLC; 786-0 renal; COLO 205 colon; DU-145 prostate; K-562 leukemia; MALME-3M melanoma; MDA-MB-231 breast; RXF 393 renal; SF-268 CNS; SF-295 CNS; SF-539 CNS; UACC-257 melanoma; M14 melanoma.
Assay in all cases: NCI-60 one-dose screen, 48 h (100 = growth as untreated, 0 = no growth, -100 = all killed)
Conditions in all cases: 10 µM unless noted

Structures are written as SMILES. Compounds without any hit were thinned out: in the full panel of roughly 83,000, 20% have a hit.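 Treatment: one concentration, 48 hours, 96-well format. Scoring: percent growth, with anything below 10 considered active.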 Values without a mark were called inactive. Calls of active or inactive are those of the source.

For the compound `CC1(C)C(=O)/C(=C\c2cccnc2)C[C@]2(C)[C@H]3CC[C@@H]4[C@@H](C(=O)/C=C/c5ccncc5)CC[C@@]4(C)[C@]3(C)CC[C@@H]12`, the growth is 5.99% (active) with NCI-H23 lung; 1.56% (active) in the assay with NCI-H226 lung; 39.9% with NCI-H322M lung; 2.07% (active) with HOP-62 NSCLC; 23.7% in the assay with NCI-H460 lung; 16.1% with HOP-92 NSCLC. Besides, the growth with NCI-H522 lung was 30.1%; with A549/ATCC NSCLC, 1.98% (active); in the assay with 786-0 renal, -55.7% (active); with COLO 205 colon it was 12.3%; in the assay with DU-145 prostate, -1.7% (active); in the assay on K-562 leukemia, 3.14% (active). The growth is 0.438% (active) in the assay with MALME-3M melanoma; 16.8% in the assay with MDA-MB-231 breast; -84.2% (active) with RXF 393 renal; 27.3% in the assay with SF-268 CNS; 15.9% in the assay on SF-295 CNS; 1.24% (active) in the assay on SF-539 CNS. Also, the values for the growth with UACC-257 melanoma and in the assay with M14 melanoma were 49.3% and -13% (active), respectively.

As to `CC(C)(C)c1[nH]nc2c1C(c1cc3ccccc3[nH]c1=O)Nc1cc(C(=O)OCc3ccccc3)ccc1N2` (stereo not given), the growth in the assay on NCI-H23 lung is 69%; in the assay with NCI-H226 lung, 74.8%; in the assay with NCI-H322M lung it was 63%; in the assay on HOP-62 NSCLC, 65.1%; in the assay with NCI-H460 lung it was 19.4%; in the assay on HOP-92 NSCLC, 87.7%. For the same compound, the growth with NCI-H522 lung is 74.6%; with A549/ATCC NSCLC, 41.6%; in the assay with 786-0 renal, 49.4%; in the assay on COLO 205 colon, 84.3%; with DU-145 prostate, 65%; in the assay with K-562 leukemia, 17.1%. Besides, the growth is 58.7% with MALME-3M melanoma; 63.3% with MDA-MB-231 breast; 59.7% with RXF 393 renal; 58.9% in the assay on SF-268 CNS; 30.3% in the assay with SF-295 CNS; 66.1% in the assay on SF-539 CNS. The growth in the assay with UACC-257 melanoma was 69.7%; with M14 melanoma it was 55.6%.

Regarding `Clc1ccc2c(NCCNc3nc(-c4ccccc4)cc(-c4ccccc4)n3)ccnc2c1`, the growth was -47.3% (active) in the assay with NCI-H23 lung; -56.2% (active) with NCI-H226 lung; -10.5% (active) in the assay with NCI-H322M lung; -73.6% (active) in the assay on HOP-62 NSCLC; -73% (active) in the assay on NCI-H460 lung; -66.8% (active) in the assay with HOP-92 NSCLC. Further, the growth was -69.9% (active) with NCI-H522 lung; -75.2% (active) in the assay with A549/ATCC NSCLC; -90.8% (active) in the assay with 786-0 renal; -72.2% (active) in the assay with COLO 205 colon; -34.1% (active) with DU-145 prostate; -46.6% (active) with K-562 leukemia. Also, the growth in the assay on MALME-3M melanoma was -89.3% (active); in the assay with MDA-MB-231 breast it was -80.9% (active); with RXF 393 renal, -88.2% (active); in the assay with SF-268 CNS, -59.7% (active); in the assay with SF-295 CNS it was -75.8% (active); in the assay on SF-539 CNS, -81.1% (active). The growth in the assay with UACC-257 melanoma was 77.8%; in the assay on M14 melanoma, -75.4% (active).

Consider `Cn1cc(-c2csc(-c3cn(CCCN4CCCCC4)c4ccccc34)n2)c2cccnc21`, for which the growth is 84% in the assay with NCI-H23 lung; 52.7% in the assay with NCI-H226 lung; 82.7% in the assay with NCI-H322M lung; -84% (active) with HOP-62 NSCLC; -58.7% (active) in the assay on NCI-H460 lung; 57.8% with HOP-92 NSCLC. Moreover, the growth with NCI-H522 lung was 95.2%; in the assay on A549/ATCC NSCLC, -14.4% (active); in the assay with 786-0 renal, -87.1% (active); in the assay with COLO 205 colon it was -80% (active); in the assay on DU-145 prostate, -52.5% (active); in the assay on K-562 leukemia, -70% (active). The growth in the assay with MALME-3M melanoma was -78.6% (active); in the assay on MDA-MB-231 breast it was -81.4% (active); with RXF 393 renal it was -78.6% (active); in the assay with SF-268 CNS it was -25.6% (active); in the assay with SF-295 CNS, 32%; in the assay with SF-539 CNS, -88.6% (active). Besides, the figures for the growth with UACC-257 melanoma and in the assay on M14 melanoma were -80.3% (active) and -80.9% (active), respectively.

Take `NCCn1cc(-c2nc(-c3c[nH]c4ncccc34)cs2)c2ccccc21`: the growth in the assay with NCI-H23 lung was 83%; in the assay on NCI-H226 lung it was 70.6%; in the assay with NCI-H322M lung it was 74.6%; in the assay with HOP-62 NSCLC it was 75.4%; with NCI-H460 lung, 89.8%; with HOP-92 NSCLC it was 54.3%. The growth with NCI-H522 lung is 90.4%; in the assay with A549/ATCC NSCLC it was 76.8%; with 786-0 renal, 89.8%; with COLO 205 colon, 96.7%; with DU-145 prostate it was 99.5%; in the assay with K-562 leukemia, 82.9%. The growth in the assay on MALME-3M melanoma is 73.8%; in the assay with MDA-MB-231 breast it was 66.2%; in the assay with RXF 393 renal it was 84.9%; with SF-268 CNS, 84.7%; in the assay with SF-295 CNS, 105%; in the assay with SF-539 CNS it was 90.2%. Further, the results for the growth with UACC-257 melanoma and with M14 melanoma were 92.8% and 96.9%, respectively.

Regarding `Cn1cccc1/C=C1/SC(=S)N(CCc2ccc(O)cc2)C1=O`, the growth in the assay on NCI-H23 lung was 79.5%; with NCI-H226 lung it was 87.8%; with NCI-H322M lung, 87.3%; in the assay with HOP-62 NSCLC, 56.3%; with NCI-H460 lung it was 33.6%; with HOP-92 NSCLC, 88.3%. Further, the growth in the assay with NCI-H522 lung was 47.8%; in the assay on A549/ATCC NSCLC, 61.5%; in the assay on 786-0 renal, 64.4%; with COLO 205 colon it was 103%; with DU-145 prostate, 82.3%; in the assay on K-562 leukemia it was 18.6%. Further, the growth in the assay with MALME-3M melanoma was 36.7%; in the assay with MDA-MB-231 breast, 59.1%; with RXF 393 renal, 76.6%; in the assay with SF-268 CNS, 74%; in the assay on SF-295 CNS, 37.6%; with SF-539 CNS, 43.6%. The results for the growth with UACC-257 melanoma and with M14 melanoma were 74.1% and 19.9%, respectively.

Turning to `Cn1c(=O)c2c(nc(N3CCCC3)n2C)n(C)c1=O`, the growth is 96.4% in the assay on NCI-H23 lung; 102% in the assay on NCI-H226 lung; 105% with NCI-H322M lung; 104% with HOP-62 NSCLC; 102% in the assay with NCI-H460 lung; 90.9% with HOP-92 NSCLC. Further, the growth in the assay on NCI-H522 lung was 91.5%; in the assay with A549/ATCC NSCLC it was 85.6%; in the assay with 786-0 renal it was 97%; in the assay with COLO 205 colon it was 110%; with DU-145 prostate it was 105%; in the assay with K-562 leukemia, 99.2%. Further, the growth was 103% in the assay with MALME-3M melanoma; 98.9% in the assay with MDA-MB-231 breast; 104% in the assay with RXF 393 renal; 97.3% with SF-268 CNS; 102% in the assay with SF-295 CNS; 101% in the assay with SF-539 CNS. The growth in the assay on UACC-257 melanoma was 93.2%; in the assay on M14 melanoma it was 92.3%.

With `COC(=O)[C@]12CC[C@@H](C(/C=C/c3cccnc3)=N/O)[C@@H]1[C@H]1CC[C@@H]3[C@@]4(C)CC(=C/c5cccnc5)/C(=N/O)C(C)(C)[C@@H]4CC[C@@]3(C)[C@]1(C)CC2`, the growth in the assay on NCI-H23 lung is 43.1%; in the assay on NCI-H226 lung, 13.7%; with NCI-H322M lung, 76.5%; with HOP-62 NSCLC, 60%; in the assay on NCI-H460 lung it was 36.8%; in the assay with HOP-92 NSCLC it was 54.4%. Also, the growth in the assay with NCI-H522 lung is 43.3%; in the assay with A549/ATCC NSCLC it was 44.6%; in the assay with 786-0 renal it was 67.8%; with COLO 205 colon, 18%; in the assay on DU-145 prostate it was 55.6%; with K-562 leukemia, 24.9%. Besides, the growth in the assay with MALME-3M melanoma was 39.2%; in the assay on MDA-MB-231 breast it was 45.5%; in the assay with RXF 393 renal it was 67.1%; with SF-268 CNS it was 56.7%; in the assay with SF-295 CNS, 30.6%; with SF-539 CNS, 72.3%. For the same compound, the growth was 59.1% in the assay with UACC-257 melanoma and 19.3% in the assay with M14 melanoma.
